Targets with a hit are over-represented here; the source holds about 7,900 in all. About 0.6% of all pairs of compound and target were hits. Unmarked numbers belong to inactive results.
Tests used:
Test in all cases: log2 fold change, soluble protein after heating vs DMSO (PISA); higher = thermal stabilisation; K562 cells, 10 uM, 30 min; active = over 0.2 and 3.5 SD of the protein, either way, in both replicates (recomputed)
erlotinib = compound: C#Cc1cccc(Nc2ncnc3cc(OCCOC)c(OCCOC)cc23)c1 [erlotinib]
How it was run: (§1)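 K562 cells at 2×10^6 cells/mL were given 10 μM compound for 30 min. Aliquots then went through 3 min of heating across 48°C-58°C, were pooled, and were extracted in PBS with 0.5% NP-40 at 4°C, and the supernatant after 21,000xg for 90 min was quantified by TMTpro 16plex LC-MS/MS with channel sums equalised. Thermal stability relative to control samples, from duplicates, is given as log2 fold change.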

[1] = compound: C/C(=N\NC(=O)C1=CC(=CC=C1)S(=O)(=O)N2CCOCC2)/C3=C(C=CC(=C3)Cl)O
How it was run: as §1

[2] = compound: C1=CC(=C(C=C1Cl)C2=NC3=NC=CN=C3C(=N2)NC4=CC=NC=C4)F
How it was run: as §1

[3] = compound: C1=CC(=CC=C1C2=NC3=C(N2)C=C(C=C3)C(=O)N)OC4=CC=C(C=C4)Cl
How it was run: as §1

[4] = compound: C1=CC2=C(C=CC(=C2)/C=C\3/C(=O)NC(=NCC4=CC=CS4)S3)N=C1
How it was run: as §1

[5] = compound: C1=CC2=NC=CN=C2C=C1/C=C/3\C(=O)NC(=O)S3
How it was run: as §1

[6] = compound: C1=CC=C(C=C1)C2=NC(=C(N2)C3=CC=NC=C3)C4=CC(=C(C=C4)Cl)O
How it was run: as §1

[7] = compound: C1=CC=C2C(=C1)C3=NNC4=CC=CC(=C43)C2=O
How it was run: as §1

[8] = compound: C1CCN(C1)C(=O)NC2=CC=CC(=C2)NC3=NC=C(C(=N3)NCCC4=CN=CN4)Br
How it was run: as §1

[9] = compound: C1CN(CCC1(CC2=CC=C(C=C2)Cl)N)C3=NC=NC4=C3C=CN4
How it was run: as §1

IRAK-1-4 Inhibitor I = compound: C1COCCN1CCN2C3=CC=CC=C3N=C2NC(=O)C4=CC(=CC=C4)[N+](=O)[O-] [IRAK-1-4 Inhibitor I]
How it was run: as §1

ibrutinib = compound: C=CC(=O)N1CCC[C@@H](n2nc(-c3ccc(Oc4ccccc4)cc3)c3c(N)ncnc32)C1 [ibrutinib]
How it was run: as §1

[10] = compound: CC(=O)c1cnc2ccc(-c3cc(Cl)c(O)c(Cl)c3)nc2c1N[C@H]1CC[C@H](CN(C)C)CC1
How it was run: as §1

ralimetinib = compound: CC(C)(C)Cn1c(N)nc2ccc(-c3[nH]c(C(C)(C)C)nc3-c3ccc(F)cc3)nc21 [ralimetinib]
How it was run: as §1

[11] = compound: CC(C)(O)CC(=O)NCCn1ccc2ncnc(Nc3ccc(Oc4cccc(C(F)(F)F)c4)c(Cl)c3)c21
How it was run: as §1

[12] = compound: CC(C)C1=C2N=C(C=C(N2N=C1)NCC3=CC=CC=C3)NCCCCCCN
How it was run: as §1

[13] = compound: CC(C)C[C@@H](C=O)NC(=O)[C@H](CC(C)C)NC(=O)[C@H](CC(C)C)NC(=O)OCc1ccccc1
How it was run: as §1

pinometostat = compound: CC(C)N(C[C@H]1O[C@@H](n2cnc3c(N)ncnc32)[C@H](O)[C@@H]1O)[C@H]1C[C@@H](CCc2nc3cc(C(C)(C)C)ccc3[nH]2)C1 [pinometostat]
How it was run: as §1

[14] = compound: CC1=C(C(CC(=O)N1)C2=CC=C(C=C2)C(F)(F)F)C(=O)NC3=C(C=C4C(=C3)C=NN4)F
How it was run: as §1

[15] = compound: CC1=C(C2=C(C=C1)C(=O)C3=CC=CC=C3N2CCCN)C
How it was run: as §1

Sequence of UniProt Q07960 (Q07960 whole entry, looked up): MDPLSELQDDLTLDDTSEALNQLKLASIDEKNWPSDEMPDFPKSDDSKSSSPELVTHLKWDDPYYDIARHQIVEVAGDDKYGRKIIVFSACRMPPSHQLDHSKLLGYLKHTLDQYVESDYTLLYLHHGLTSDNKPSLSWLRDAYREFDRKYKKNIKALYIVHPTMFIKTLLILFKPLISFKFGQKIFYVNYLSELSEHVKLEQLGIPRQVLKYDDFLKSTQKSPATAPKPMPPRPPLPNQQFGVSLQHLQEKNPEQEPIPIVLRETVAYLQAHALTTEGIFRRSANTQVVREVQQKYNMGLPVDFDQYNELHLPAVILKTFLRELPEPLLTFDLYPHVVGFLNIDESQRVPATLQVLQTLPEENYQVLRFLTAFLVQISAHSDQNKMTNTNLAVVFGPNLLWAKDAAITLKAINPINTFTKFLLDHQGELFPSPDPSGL
Sequence of UniProt P55263 (P55263 whole entry, looked up): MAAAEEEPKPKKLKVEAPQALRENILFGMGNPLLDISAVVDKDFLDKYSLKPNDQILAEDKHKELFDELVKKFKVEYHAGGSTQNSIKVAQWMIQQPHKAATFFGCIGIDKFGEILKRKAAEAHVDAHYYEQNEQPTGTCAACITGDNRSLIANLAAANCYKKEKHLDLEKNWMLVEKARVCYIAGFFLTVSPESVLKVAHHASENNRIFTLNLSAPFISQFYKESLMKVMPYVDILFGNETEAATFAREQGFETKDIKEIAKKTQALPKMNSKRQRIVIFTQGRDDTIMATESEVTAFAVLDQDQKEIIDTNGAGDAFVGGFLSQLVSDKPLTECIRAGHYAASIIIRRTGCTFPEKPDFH
Sequence of UniProt Q9UBL3 (Q9UBL3 whole entry, looked up): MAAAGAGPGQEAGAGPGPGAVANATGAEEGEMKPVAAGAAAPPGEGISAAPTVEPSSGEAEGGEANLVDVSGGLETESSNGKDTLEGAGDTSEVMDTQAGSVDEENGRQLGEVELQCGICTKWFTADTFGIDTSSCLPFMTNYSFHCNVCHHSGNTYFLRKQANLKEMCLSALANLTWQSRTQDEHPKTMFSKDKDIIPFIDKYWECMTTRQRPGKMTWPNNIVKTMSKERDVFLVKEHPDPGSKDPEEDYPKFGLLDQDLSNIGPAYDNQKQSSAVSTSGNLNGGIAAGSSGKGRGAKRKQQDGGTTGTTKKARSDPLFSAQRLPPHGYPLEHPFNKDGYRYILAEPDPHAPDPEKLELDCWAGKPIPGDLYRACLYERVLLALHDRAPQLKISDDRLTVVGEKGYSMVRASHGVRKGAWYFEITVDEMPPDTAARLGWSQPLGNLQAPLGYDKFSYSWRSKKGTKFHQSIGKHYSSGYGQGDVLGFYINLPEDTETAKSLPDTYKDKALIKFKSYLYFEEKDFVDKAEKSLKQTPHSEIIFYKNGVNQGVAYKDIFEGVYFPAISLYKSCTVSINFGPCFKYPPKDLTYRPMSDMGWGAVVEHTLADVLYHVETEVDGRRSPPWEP
Sequence of UniProt Q5JTZ9 (Q5JTZ9 whole entry, looked up): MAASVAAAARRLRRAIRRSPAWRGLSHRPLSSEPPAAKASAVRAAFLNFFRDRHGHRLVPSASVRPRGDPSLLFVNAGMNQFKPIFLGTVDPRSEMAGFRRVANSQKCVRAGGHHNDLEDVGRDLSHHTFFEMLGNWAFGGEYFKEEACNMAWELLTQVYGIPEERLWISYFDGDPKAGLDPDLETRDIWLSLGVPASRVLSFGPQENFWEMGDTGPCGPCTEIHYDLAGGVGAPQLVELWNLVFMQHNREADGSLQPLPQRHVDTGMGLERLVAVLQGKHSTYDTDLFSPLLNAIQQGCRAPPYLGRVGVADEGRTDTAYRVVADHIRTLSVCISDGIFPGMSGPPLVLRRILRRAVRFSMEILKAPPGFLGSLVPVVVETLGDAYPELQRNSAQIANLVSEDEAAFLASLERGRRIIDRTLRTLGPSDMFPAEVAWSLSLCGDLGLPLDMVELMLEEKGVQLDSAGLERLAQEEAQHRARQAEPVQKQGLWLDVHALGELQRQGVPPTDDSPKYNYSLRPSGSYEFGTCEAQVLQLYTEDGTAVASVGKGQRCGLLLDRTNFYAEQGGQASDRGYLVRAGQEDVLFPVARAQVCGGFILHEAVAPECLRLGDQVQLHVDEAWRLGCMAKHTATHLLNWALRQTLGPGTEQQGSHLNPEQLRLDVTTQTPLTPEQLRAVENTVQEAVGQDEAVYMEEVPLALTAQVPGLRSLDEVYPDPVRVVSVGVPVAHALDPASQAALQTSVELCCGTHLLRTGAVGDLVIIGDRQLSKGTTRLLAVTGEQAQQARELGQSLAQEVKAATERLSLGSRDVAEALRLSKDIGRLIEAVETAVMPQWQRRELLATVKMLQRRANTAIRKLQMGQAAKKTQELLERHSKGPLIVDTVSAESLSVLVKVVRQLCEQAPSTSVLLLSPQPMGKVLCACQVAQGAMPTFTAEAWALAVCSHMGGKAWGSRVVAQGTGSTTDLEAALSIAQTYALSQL
Sequence of UniProt Q9Y312 (Q9Y312 whole entry, looked up): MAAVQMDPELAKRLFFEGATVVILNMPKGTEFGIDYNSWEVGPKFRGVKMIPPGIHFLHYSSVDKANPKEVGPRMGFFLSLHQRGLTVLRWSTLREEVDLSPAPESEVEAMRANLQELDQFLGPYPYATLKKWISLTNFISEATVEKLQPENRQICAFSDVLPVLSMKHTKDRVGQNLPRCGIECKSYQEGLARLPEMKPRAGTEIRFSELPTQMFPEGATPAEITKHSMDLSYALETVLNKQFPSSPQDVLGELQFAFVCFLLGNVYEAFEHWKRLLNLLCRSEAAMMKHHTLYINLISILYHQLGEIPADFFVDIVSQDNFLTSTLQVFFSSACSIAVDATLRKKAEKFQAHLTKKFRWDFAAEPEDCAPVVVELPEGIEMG
Sequence of UniProt O15440 (O15440 whole entry, looked up): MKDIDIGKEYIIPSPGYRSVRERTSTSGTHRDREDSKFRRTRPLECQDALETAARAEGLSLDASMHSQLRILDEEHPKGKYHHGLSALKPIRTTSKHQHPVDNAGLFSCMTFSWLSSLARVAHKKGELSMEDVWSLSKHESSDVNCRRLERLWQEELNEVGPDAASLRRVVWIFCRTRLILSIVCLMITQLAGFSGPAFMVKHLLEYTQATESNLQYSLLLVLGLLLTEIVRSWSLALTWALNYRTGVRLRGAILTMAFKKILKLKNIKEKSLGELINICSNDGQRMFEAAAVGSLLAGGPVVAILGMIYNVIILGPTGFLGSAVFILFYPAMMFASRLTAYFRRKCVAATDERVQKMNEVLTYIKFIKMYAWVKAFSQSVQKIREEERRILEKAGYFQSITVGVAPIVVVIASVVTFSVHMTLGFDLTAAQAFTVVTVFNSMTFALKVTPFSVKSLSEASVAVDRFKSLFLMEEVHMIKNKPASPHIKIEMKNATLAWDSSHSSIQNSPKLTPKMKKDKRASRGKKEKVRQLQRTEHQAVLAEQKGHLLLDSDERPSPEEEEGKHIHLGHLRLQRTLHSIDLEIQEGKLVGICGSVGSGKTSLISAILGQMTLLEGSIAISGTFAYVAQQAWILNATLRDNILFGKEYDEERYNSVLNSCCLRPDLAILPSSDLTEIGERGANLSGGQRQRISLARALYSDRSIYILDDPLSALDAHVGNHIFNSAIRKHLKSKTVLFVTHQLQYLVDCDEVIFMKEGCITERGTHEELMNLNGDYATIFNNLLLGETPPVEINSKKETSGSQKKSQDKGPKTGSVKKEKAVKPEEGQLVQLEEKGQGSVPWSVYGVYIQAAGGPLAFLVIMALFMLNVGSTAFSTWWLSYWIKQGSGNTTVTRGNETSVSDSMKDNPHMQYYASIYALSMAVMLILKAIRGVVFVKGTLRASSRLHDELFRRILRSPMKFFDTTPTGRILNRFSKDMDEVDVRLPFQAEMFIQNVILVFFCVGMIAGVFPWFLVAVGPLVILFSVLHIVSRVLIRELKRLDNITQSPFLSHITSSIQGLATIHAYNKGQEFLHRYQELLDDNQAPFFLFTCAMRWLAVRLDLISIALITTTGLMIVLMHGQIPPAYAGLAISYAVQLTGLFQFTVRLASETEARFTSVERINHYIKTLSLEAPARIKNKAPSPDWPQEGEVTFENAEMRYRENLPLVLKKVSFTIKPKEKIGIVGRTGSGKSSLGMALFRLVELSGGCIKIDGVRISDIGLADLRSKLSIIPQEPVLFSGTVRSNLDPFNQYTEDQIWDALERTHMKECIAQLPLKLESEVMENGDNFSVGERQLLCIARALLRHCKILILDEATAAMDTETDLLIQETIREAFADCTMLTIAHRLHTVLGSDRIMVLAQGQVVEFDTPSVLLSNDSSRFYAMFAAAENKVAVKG
Sequence of UniProt Q9NX46 (Q9NX46 whole entry, looked up): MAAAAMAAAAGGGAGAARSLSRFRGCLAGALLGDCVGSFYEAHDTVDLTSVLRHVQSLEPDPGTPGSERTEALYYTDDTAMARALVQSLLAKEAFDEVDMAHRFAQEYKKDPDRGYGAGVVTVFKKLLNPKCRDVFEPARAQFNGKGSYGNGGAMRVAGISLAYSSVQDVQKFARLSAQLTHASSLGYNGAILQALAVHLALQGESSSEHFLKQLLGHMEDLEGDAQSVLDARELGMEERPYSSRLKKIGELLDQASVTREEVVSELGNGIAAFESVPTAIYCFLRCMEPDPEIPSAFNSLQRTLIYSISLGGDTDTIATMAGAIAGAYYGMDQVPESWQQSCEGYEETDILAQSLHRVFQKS
Sequence of UniProt Q9BTT0 (Q9BTT0 whole entry, looked up): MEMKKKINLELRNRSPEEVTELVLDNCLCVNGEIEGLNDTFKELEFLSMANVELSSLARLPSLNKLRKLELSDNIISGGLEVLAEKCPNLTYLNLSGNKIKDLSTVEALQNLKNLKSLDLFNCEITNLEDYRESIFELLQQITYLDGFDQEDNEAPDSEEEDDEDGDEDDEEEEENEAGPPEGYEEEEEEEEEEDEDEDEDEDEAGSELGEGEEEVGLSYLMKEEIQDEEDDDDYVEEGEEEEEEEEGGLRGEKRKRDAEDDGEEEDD
Sequence of UniProt P56385 (P56385 whole entry, looked up): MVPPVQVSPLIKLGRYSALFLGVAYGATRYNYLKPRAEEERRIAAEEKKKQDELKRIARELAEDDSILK

Target	log2 fold change (erlotinib)	log2 fold change [1]	log2 fold change [2]	log2 fold change [3]	log2 fold change [4]	log2 fold change [5]	log2 fold change [6]	log2 fold change [7]	log2 fold change [8]	log2 fold change [9]	log2 fold change (IRAK-1-4 Inhibitor I)	log2 fold change (ibrutinib)	log2 fold change [10]	log2 fold change (ralimetinib)	log2 fold change [11]	log2 fold change [12]	log2 fold change [13]	log2 fold change (pinometostat)	log2 fold change [14]	log2 fold change [15]
ALDH9A1 isoform 3 (UniProt P49189)	-0.025	0.016	0.043	0.027	-0.004	0.003	0.037	-0.007	-0.018	0.051	0.059	0.025	0.003	-0.047	-0.004	0.019	-0.022	-0.013	0.028	-0.003
ARHGAP1 (UniProt Q07960)	-0.039	0.014	0.025	0.021	0.038	0.021	0.021	-0.011	0.002	0.019	0.025	-0.014	-0.049	-0.022	-0.014	0.162	0.023	0	-0.011	-0.014
ADK (UniProt P55263)	0.293	-0.034	0.06	-0.062	0.079	0.005	0.035	0.042	-0.032	0.085	0.08	0.034	0.184	0.246	-0.002	0.074	-0.058	0.016	-0.101	-0.001
ADPRHL2 (UniProt Q9NX46)	0.03	0.024	0.122	0.048	0.043	0.006	0.019	0.049	0.003	-0.165	0	-0.021	-0.025	-0.021	-0.088	0.08	-0.038	-0.015	-0.126	-0.002
ABCC5 (UniProt O15440)	-0.027	0.035	0.064	-0.004	0.059	-0.048	-0.014	-0.071	-0.037	0.129	-0.035	-0.082	0	0.001	-0.121	0.119	0.046	0.086	0.038	0.116
ACSL5 isoform 3 (UniProt Q9ULC5)	0.044	0.039	-0.021	0.028	-0.029	-0.011	-0.007	0.047	-0.003	0.061	0.02	0.03	-0.017	-0.03	0.014	-0.354 (active)	-0.001	0.095	0.049	0.088
AKR1C3 (UniProt P42330)	0.063	0.067	0.117	-0.095	0.02	0.067	0.796 (active)	-0.022	0.031	0.044	0.072	-0.108	0.015	0.085	0.265	0.025	-0.149	-0.069	-0.064	-0.049
ATP6V1F isoform 2 (UniProt Q16864)	-0.049	-0.017	0.232	0.077	0.04	0.189	-0.017	-0.024	-0.066	-0.222	0.053	-0.003	-0.189	-0.054	-0.132	-0.024	-0.059	-0.009	0.039	0.253
ADD2 (UniProt P35612)	0.008	-0.011	0.025	0.004	-0.004	0.022	0.012	-0.005	0.004	0.016	0.04	0.009	-0.172	-0.021	-0.004	0.042	-0.024	-0.015	0.01	0.029
ATP5ME (UniProt P56385)	0.013	0.037	0.136	-0.007	0.085	0.051	0.023	0.002	-0.051	0.013	-0.003	-0.002	-0.019	-0.04	-0.044	0.031	0.011	-0.036	0.011	0.039
BUB1B isoform 3 (UniProt O60566)	0.019	0.054	-0.049	-0.031	0.157	0.052	0.037	-0.038	-0.031	-0.095	-0.092	-0.039	-0.023	0.106	-0.089	-0.098	0.09	0.11	-0.011	0.017
ADRM1 (UniProt Q16186)	-0.069	-0.038	-0.007	0.006	0.034	0.033	0.028	0.046	-0.017	-0.076	-0.096	-0.111	0.033	0.065	-0.077	-0.005	-0.064	0.015	-0.022	0.04
ANP32E (UniProt Q9BTT0)	0.211	0.038	0.114	-0.062	0.027	-0.025	0	-0.014	-0.026	-0.084	0.016	0.019	-0.128	-0.035	-0.067	-0.181	-0.036	0.028	0.082	-0.214
AARS2 (UniProt Q5JTZ9)	0.148	-0.035	0.058	-0.019	0.083	0.011	0.025	0.021	-0.003	0.021	0	-0.025	-0.025	-0.011	-0.099	-0.15	-0.013	0.006	0.002	0.048
ATP12A isoform 2 (UniProt P54707)	0.01	-0.002	0.025	0.014	0.007	0.026	0.025	-0.049	-0.051	0.05	0.013	0.009	-0.033	-0.031	-0.036	0.162	-0.005	-0.03	-0.02	0.086
AKAP8 (UniProt O43823)	-0.056	0.032	0.074	0.039	-0.028	-0.004	-0.039	-0.068	0.015	0.018	0.058	0.002	-0.205	-0.018	-0.097	0.019	0.054	0.003	0.056	-0.113
ATP1A4 (UniProt Q13733)	-0.076	0.033	0.183	0.046	-0.051	0.063	-0.003	-0.112	-0.009	-0.015	0.002	-0.013	0.032	-0.025	-0.025	0.121	-0.033	-0.017	0.016	0.03
AFG1L (UniProt Q8WV93)	0.053	0	0.076	-0.083	0.065	0.041	-0.204	-0.042	0.058	-0.004	0.014	-0.016	-0.135	-0.134	-0.091	-0.385 (active)	0.146	0.023	0.057	-0.056
ARL6IP4 (UniProt Q66PJ3)	0.041	0.06	-0.085	-0.01	-0.08	0	-0.12	0.117	0.003	0.039	0.049	0.026	0.018	0.01	0	0.075	0.021	-0.03	0.064	0.049
ASH2L (UniProt Q9UBL3)	-0.021	0.025	0.019	-0.062	-0.012	0.022	0.001	-0.029	-0.004	0.052	-0.022	-0.048	-0.046	0.004	-0.018	0.016	-0.004	-0.013	-0.013	-0.044
ACADM isoform 2 (UniProt P11310)	-0.015	0.014	0.013	0.149	0.044	0.002	0.059	-0.001	0.008	0.067	0.028	0.034	-0.013	-0.068	-0.043	0.051	-0.001	-0.085	-0.006	0
ADD1 isoform 3 (UniProt P35611)	0.041	0.018	-0.013	-0.022	0.071	0.004	-0.08	-0.018	-0.018	0.023	0.048	0.011	-0.274 (active)	-0.068	-0.008	0.038	-0.003	-0.001	-0.004	0.008
AAR2 (UniProt Q9Y312)	0.075	0.089	-0.113	0.057	0.103	0.049	-0.003	-0.137	-0.008	0.043	0.039	0.02	0.021	-0.002	-0.062	-0.012	0.104	0.024	-0.074	-0.035
AFDN isoform 5 (UniProt P55196)	-0.005	0.101	0.021	0.01	-0.02	0	0.012	-0.005	-0.049	0.038	-0.018	-0.012	-0.19	-0.002	-0.125	-0.082	0.01	0.004	0.007	0.049

Reference: the supplement of paper PMC10849652
